SMILES strings stand for the structures. Inconclusive results are not listed. The source made the active and inactive calls. Calls follow the shape of the dose curve; as a rule, active = well fitted inhibition curve with a large enough effect; inconclusive = small, poorly fitted or top-dose-only effect; inactive = flat fitted curve, though single readings scatter.

For the test, the system named is CRL-7250. In words: qHTS assay to identify novel small-molecules to repurpose for Merkel cell carcinoma treatment (AID 1296009). Also: nearly all actives have a fitted effect of over 60% in size. To be noted: MCC and control cell lines, CellTiter-Glo viability, 72 h; at 44.8 µM (top of the series) unless noted. In short, it runs like this:
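Cells exposed to NPC (8-point) and MIPE (11-point) compound dilutions for 72 hr at 37 degree celsius; viability read by CellTiter-Glo luminescence, normalized to no-cell and DMSO in-plate controls.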
On the technique in general: In qHTS, concentration-response curves come from the screen itself.
Regarding `CCCCC(=O)O[C@]1(C(=O)CO)[C@@H](C)C[C@H]2[C@@H]3CCC4=CC(=O)C=C[C@]4(C)[C@@]3(F)[C@@H](O)C[C@@]21C`, the compound was called inactive.

In the case of `CCCCCCCCCCCCOS(=O)(=O)O`, the call was inactive.

Regarding `O=C(O)CCC(=O)c1ccc(-c2ccccc2)cc1`, the compound was called inactive.

As for `O=S(=O)(c1cccc2cnccc12)N1CCCNCC1`, the call was inactive.

Consider `OC(CCN1CCCCC1)(c1ccccc1)C1CC2C=CC1C2` (centres undefined), for which the call was inactive.

As to `CCC(C)(C)c1ccc(CC(C)CN2C[C@@H](C)O[C@@H](C)C2)cc1` (some centres undefined), the compound was classed as inactive.

Turning to `CCC(=O)O[C@]1(C(=O)CCl)[C@@H](C)C[C@H]2[C@@H]3CCC4=CC(=O)C=C[C@]4(C)[C@@]3(F)[C@@H](O)C[C@@]21C`, the call was inactive.

For `CCCOC(=O)c1ccc(N)cc1`, the call was inactive.

As to `CN(C)C(=O)Oc1cccc([N+](C)(C)C)c1`, the call was inactive.

`CC(C(O)c1ccc(O)cc1)N1CCC(Cc2ccccc2)CC1` (centres undefined): the outcome was “inactive [at 17.4 µM]”.

With `CCOc1ccccc1C(N)=O`, the result was inactive.

Consider `Clc1ccc(C(Cn2ccnc2)OCc2ccsc2Cl)c(Cl)c1` (centres undefined), for which the call was inactive.

For the compound `CN(C)[C@@H](CCOc1cccc2ccccc12)c1ccccc1`, the compound was called inactive.

Consider `CCOC(=O)[C@H](CCc1ccccc1)N[C@H]1CS[C@H](c2cccs2)CN(CC(=O)O)C1=O`, for which the compound was called inactive.

As to `CC1(C)CO[C@@H](CC(=O)O)CN1`, the call was inactive.

Take `Cl/C(=C\n1cncn1)c1ccc(Cl)cc1Cl`: the outcome was inactive.

Consider `Nc1c2c(nc3c1CCC3)CCCC2`, for which the compound was classed as inactive.

With `CCC(CN)=C(c1ccccc1)c1ccccc1`, the outcome was inactive.

With `CCOC(=O)c1ccc(OC(=O)CCCCCN=C(N)N)cc1`, the compound was called inactive.

In the case of `CC(=O)SC[C@@H](Cc1ccccc1)C(=O)NCC(=O)OCc1ccccc1`, the compound was called inactive.

Consider `CN(C)CCN(Cc1ccccc1)c1ccccn1`, for which the call was inactive.

With `CO[C@@H]1[C@@H](O[C@@H]2O[C@H](C)[C@@H](O[C@H]3C[C@@](C)(O)[C@@H](O)[C@H](C)O3)[C@H](N(C)C)[C@H]2O)[C@@H](CC=O)C[C@@H](C)[C@@H](O[C@@H]2CC[C@H](N(C)C)[C@@H](C)O2)/C=C/C=C/C[C@@H](C)OC(=O)C[C@H]1OC(C)=O`, the compound was called inactive.

With `Fc1ccc(C(c2ccc(F)cc2)N2CCNCC2)cc1`, the result was inactive.

As for `CCCCN(CCCC)C(C(N)=O)c1ccc(OC)cc1` (centres undefined), the call was inactive.

As to `CCN1CCCC(OC(=O)C(c2ccccc2)c2ccccc2)C1` (centres undefined), the compound was classed as inactive.

On to `CC1=C(C(=O)O)N2C(=O)[C@@H](NC(=O)[C@H](N)C3=CCC=CC3)[C@H]2SC1`, for which the call was inactive.

As for `Clc1ccc(C(Cn2ccnc2)OCc2ccc(Sc3ccccc3)cc2)c(Cl)c1` (centres undefined), the call was inactive.

Take `CC(=O)NC(Cc1ccccc1)C(=O)O` (centres undefined): the outcome is “inactive [at 92 µM]”.

Consider `COc1ccc(C(Cl)=C(c2ccc(OC)cc2)c2ccc(OC)cc2)cc1`, for which the outcome was inactive.

Consider `CC(C)OC(=O)C(C(=O)OC(C)C)=C1SC=CS1`, for which the result was inactive.

For `c1ccc2c(c1)CCc1ccccc1N2`, the outcome was inactive.

As to `COc1ccc2c(c1)c(CC(=O)O)c(C)n2C(=O)c1ccc(Cl)cc1`, the result was inactive.

Turning to `COc1cc(NS(=O)(=O)c2ccc(N)cc2)ncn1`, the result was inactive.

For `COc1ccc(CN2CCN(C(c3ccc(F)cc3)c3ccc(F)cc3)CC2)c(OC)c1OC`, the compound was classed as inactive.

The record behind these values is PubChem BioAssay (NCATS).
